The list is not random: actives were taken first. Their share in the collection is about 27%.
CYP2C19 act: human CYP2C19 activators, primary screen, biochemical, luminescence; Cytochrome P450 2C19 (Homo sapiens), P33261; AID 1025, 2008; 96,000 tested, under 10 active; recombinant CYP2C19, luciferin-H EGE luminescence; stronger effect = higher value; 0 = fully inhibited enzyme, 1 = untreated enzyme; activation factor at 5 µM;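 active means activation factor of at least 2 at 5 µM in the primary screen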
CYP2C9 activ: human CYP2C9 activators, primary screen, biochemical, luminescence | Cytochrome P450 2C9 (Homo sapiens), P11712 | 96,000 tested, 1.4% active | activation factor at 5 µM | recombinant CYP2C9, luciferin-H conversion; stronger effect = higher value; factor 1 = untreated enzyme, 0 = blocked;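 active means activation factor of 2 or more for CYP2C9 at a 5 µM dose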
Target sequence (P11712 whole entry, looked up): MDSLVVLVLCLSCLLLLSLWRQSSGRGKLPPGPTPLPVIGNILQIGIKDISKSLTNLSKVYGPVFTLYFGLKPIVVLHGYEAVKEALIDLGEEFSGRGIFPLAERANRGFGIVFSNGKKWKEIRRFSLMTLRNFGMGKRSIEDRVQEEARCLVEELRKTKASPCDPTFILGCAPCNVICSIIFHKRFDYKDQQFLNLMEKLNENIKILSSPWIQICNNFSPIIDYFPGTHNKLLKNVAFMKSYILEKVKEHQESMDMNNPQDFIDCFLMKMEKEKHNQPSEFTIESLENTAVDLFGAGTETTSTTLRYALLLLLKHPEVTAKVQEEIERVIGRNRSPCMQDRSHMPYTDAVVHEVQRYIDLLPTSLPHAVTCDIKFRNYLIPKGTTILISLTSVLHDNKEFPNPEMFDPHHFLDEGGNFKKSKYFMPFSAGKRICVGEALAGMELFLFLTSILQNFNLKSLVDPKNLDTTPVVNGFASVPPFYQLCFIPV
Cav32 inh: Cav3.2 calcium influx blockers – cell-based, Fluo-4 calcium fluorescence, FDSS, MLSMR library, primary screen. Voltage-dependent T-type calcium channel subunit alpha-1H (Homo sapiens), O95180. Cav3.2-expressing cells; stronger effect = lower value. B-score at 10 µM. 100,000 tested, 4% active. AID 449739, 2010;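 active means single-dose well whose peak fluorescence ratio is a statistical outlier from its plate by either plate-standardised score or position-corrected B-score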
CYP2C19 inh: blockers of cytochrome P450 2C19 activity – biochemical, luminescence, ADME assay, primary screen. inhibition, % at 5 µM. AID 778, 2007. CYP2C19 Supersomes, luciferin-H EGE luminescence, 30 min. 96,000 tested, 21% active;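 active means CYP2C19 inhibition above a set limit at 5 µM in the primary screen, cut at about 50% in these data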
CYP2C9 inh: blockers of cytochrome P450 2C9 activity – biochemical, luminescence, ADME assay, primary screen | P11712 | inhibition, % at 5 µM | CYP2C9 Supersomes, luciferin-H conversion | 96,000 tested, 20% active;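 active means blocking of liver enzyme CYP2C9 beyond about 50% at 5 µM, limit read from the data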
Of the large screens only hits and unclear results are named; the others gave an inactive call.

Cn1nc(-c2ccc(C(=O)NCC3CCCO3)cc2)c2ccccc2c1=O (configuration not stated)	none
Cc1c(NC(=O)COC(=O)c2cc3c4ccccc4n(C)c3s2)c(=O)n(-c2ccccc2)n1C	none
COc1cc([N+](=O)[O-])cc(CN2CCCCC2)c1O	none
COc1cccc(NC(=O)c2ccccc2-c2nc(-c3cccc(C)c3)no2)c1	CYP2C9 inh 61
CCOC(=O)c1c(N)sc(C(=O)N2CCCCCC2)c1C	CYP2C19 inh 81
NC(N)=NS(=O)(=O)c1ccc(N)cc1	none (no result: CYP2C19 act, CYP2C9 activ, CYP2C19 inh, CYP2C9 inh)
Cc1nn(C(C)(C)C)c(OC(=O)c2ccc(Br)o2)c1Sc1ccccc1	CYP2C19 inh 73.8
Cc1ccc2c(c1)NC(=O)C(CC(=O)NCCN(CC(C)C)CC(C)C)O2 (configuration not stated)	CYP2C9 inh 51
COC(=O)c1cc(Br)c(=O)n(CCc2ccc(F)cc2)c1	CYP2C19 inh 93.9, CYP2C9 inh 55.6
CC(=O)c1ccc(OCC(O)Cn2nnc3ccccc32)cc1 (configuration not stated)	CYP2C19 inh 76, CYP2C9 inh 72
CN(C)c1oc(COc2ccccc2F)nc1C#N	CYP2C19 inh 92
COc1cc(/C=N/N2C(=O)c3ccccc3NC2(C)c2cccc([N+](=O)[O-])c2)cc(Br)c1O (configuration not stated)	CYP2C19 inh 50, CYP2C9 inh 92
CCOC(=O)c1ccc(NC(=S)NC2CC(C)(C)NC(C)(C)C2)cc1	none
c1ccc(-c2nc3cc4ccccc4cc3[nH]2)nc1	CYP2C19 inh 80
CCN(C(=O)c1cc(Cl)ccc1OC)C1CCCCC1	CYP2C19 inh 95, CYP2C9 inh 96 (no result: Cav32 inh)
CCOc1ccccc1C1C(C(=O)Nc2ccccc2OC)=C(C)Nc2nnnn21 (configuration not stated)	CYP2C19 inh 88, CYP2C9 inh 52
CCc1ccccc1NC(=O)CC(O)(C(=O)OC)C(F)(F)F (configuration not stated)	none
NC(=O)C1=C[C@@H](C2CCCCC2)C[C@@H](OCc2ccc(CO)cc2)O1	none (no result: CYP2C19 act, CYP2C9 activ, CYP2C19 inh, CYP2C9 inh)
Cc1cc2nc3n(c2cc1C)CC1CC(C(=O)NCc2ccco2)N(C)C31 (configuration not stated)	none (no result: CYP2C19 act, CYP2C9 activ, CYP2C19 inh, CYP2C9 inh)
COc1ccc(N2CCN(C(=O)C(C)(C)Oc3ccc(Cl)cc3)CC2)cc1	CYP2C19 inh 74, CYP2C9 inh 90
Cc1ccccc1NC(=O)c1sc2nc3c(c(-c4ccco4)c2c1N)CCCC3	Cav32 inh -4.2, CYP2C9 inh 64
CCN(CC(=O)NC)S(=O)(=O)c1ccc(C)cc1	none
COc1ccc(OC)c(NC(=O)CN2C(=O)C3(OCCCO3)c3ccccc32)c1	CYP2C9 inh 69
CSc1nc(-c2ccco2)nn1S(=O)(=O)c1ccc(C)cc1	CYP2C19 inh 68, CYP2C9 inh 70
O=C(NCc1ccccn1)Nc1ccc2c(c1)OCO2	none
O=C(Cn1c(=O)sc2ccccc21)NCCOc1ccccc1F	none (no result: CYP2C19 act, CYP2C9 activ, CYP2C19 inh, CYP2C9 inh)
C=CCn1c(=O)c2c(C)c(C)sc2n2c(Nc3ccc(OC)cc3)nnc12	CYP2C9 inh 91
CCCNC(=O)c1onc(CSc2ccncc2)c1C(=O)NCCC	none (no result: CYP2C19 act, CYP2C9 activ, CYP2C19 inh, CYP2C9 inh)
CC(C)C(=O)NC(C)C(c1cccs1)N1CCOCC1 (configuration not stated)	none
COc1ccc(-n2nnc3c(SCC(=O)Nc4ccc5c(c4)OCCO5)ncnc32)cc1	none (no result: Cav32 inh)
CCOc1ccc(N=C(NC#N)SCC(=O)NC2CC2)cc1	none
O=C(CSc1ccc2nnc(-c3ccc(F)cc3)n2n1)N1CCOCC1	none (no result: CYP2C19 act, CYP2C9 activ, CYP2C19 inh, CYP2C9 inh)
COc1ccc(CN2CCN(C(=O)c3cccnc3)CC2)cc1Br	CYP2C19 inh 93.6
Cc1cccc(N(CC(=O)NC2CCCC2)C(=O)CS(=O)CC(=O)Nc2ccc3c(c2)OCO3)c1 (configuration not stated)	CYP2C9 inh 88
CCOc1ccc(N(C(C)C(=O)NC2CCCCCC2)S(C)(=O)=O)cc1 (configuration not stated)	none
Cc1cc(C(=O)CN2C(=O)NC3(CCCc4ccccc43)C2=O)c(C)n1Cc1ccccc1 (configuration not stated)	Cav32 inh -4.4, CYP2C19 inh 56.3, CYP2C9 inh 70.6
CC(=O)N(c1ccc(N(C(C)=O)S(=O)(=O)c2cccs2)cc1)S(=O)(=O)c1cccs1	CYP2C9 inh 73
CCOC(=O)C1=C(C)NC2=C(C(=O)C(C(=O)OCC)C(c3ccc(OC)cc3)C2)C1c1ccccn1 (configuration not stated)	none
COc1ccc(-c2[nH]c(-c3ccccc3)nc2SCC(=O)NCc2ccco2)cc1OC	none
CCOCCCNS(=O)(=O)c1ccc(NC(=O)c2ccccc2)cc1	none
Cn1c(CNc2ccc(Cl)cc2)nc2ccccc21	CYP2C19 inh 98, CYP2C9 inh 84
Cc1ccc(C(C(=O)NC2CCCCC2)N(C(=O)Cc2c[nH]c3ccccc23)c2ccccc2)o1 (configuration not stated)	CYP2C9 inh 66
CCCCc1c(O)nc(SCC(=O)NCCc2ccc(OC)c(OC)c2)[nH]c1=O	none
Cc1cccc(NC(=S)c2nc3ccccc3s2)c1	none (no result: Cav32 inh)
COc1ccc(CNC(=O)CN(CC2CCCO2)C(=O)CNS(=O)(=O)c2ccc(F)cc2)cc1 (configuration not stated)	Cav32 inh -6.18
C=CCNC(=O)c1onc(CSc2ccccc2)c1C(=O)NCC=C	none (no result: CYP2C19 act, CYP2C9 activ, CYP2C19 inh, CYP2C9 inh)
C#CCNC(=O)C1=C[C@H](c2ccc3c(c2)OCO3)[C@@H](CCCO)[C@H](OCC)O1	none (no result: CYP2C19 act, CYP2C9 activ, CYP2C19 inh, CYP2C9 inh)
N#CC(/C(=N/S(=O)(=O)c1cccs1)c1ccccc1)c1nc2ccccc2[nH]1 (configuration not stated)	CYP2C9 inh 95 (no result: Cav32 inh)
COc1ccc(Br)cc1CNC(=O)CCc1nc(-c2ccccc2F)no1	CYP2C19 inh 65, CYP2C9 inh 57 (no result: Cav32 inh)
CC(C)(C)C1CCC2(CC1)C(C#N)=C(SCC(=O)NC1CCCCC1)NC(=O)C2C#N (configuration not stated)	Cav32 inh -4.23, CYP2C9 inh 91.6
CC(=O)NC(Cc1c[nH]c2ccccc12)C(=O)Nc1ccc2c(c1)OCO2 (configuration not stated)	none (no result: Cav32 inh)
OCCNc1nc(OCC(F)(F)F)nc(N2CCN(C34CC5CC(CC(C5)C3)C4)CC2)n1	none
O=C1Nc2ccccc2C(O)(C(=O)NCc2ccc3c(c2)OCO3)N1c1ccc(Cl)c(Cl)c1 (configuration not stated)	none
CC(C)NC(=O)c1onc(CSc2ccc(C(C)C)cc2)c1C(=O)O	CYP2C9 inh 91
COCCCn1c(-c2ccc(Cl)cc2)n[nH]c1=S	CYP2C19 inh 77.3
CS(=O)(=O)N1CCN(C(=O)C2c3ccccc3Oc3ccccc32)CC1	CYP2C19 inh 97, CYP2C9 inh 50
Cc1ccc(S(=O)(=O)Cc2ccc(C(=O)N3CCN(c4ccccn4)CC3)o2)cc1	CYP2C9 inh 70
COc1ccc(CCNC(=O)CC(NS(=O)(=O)c2ccc(NC(C)=O)cc2)C(C)C)cc1OC (configuration not stated)	none (no result: Cav32 inh)
COc1ccccc1CNC(=O)CC(C)C	none
CCOC(=O)C1=C(C)NC2=C(C(=O)CCC2)C1c1ccsc1 (configuration not stated)	CYP2C19 inh 53
Cc1ccc(Nc2nc(-c3ccc(S(=O)(=O)N4CCCC4)cc3)cs2)cc1C	CYP2C9 inh 54
CCc1nc(SCC(=O)NNC(=O)C(C)C)c2ccccc2n1	none
CCOC(=O)c1ccccc1NC(=O)c1cccc2c1C(=O)N(C1CCN(C(=O)OCC)CC1)C2	CYP2C9 inh 96

Screening data as filed in PubChem BioAssay.
